The list is not random: actives were taken first. Their share in the collection is about 2.1%.
PLC-beta3 inh: blocks human PLC-beta3 enzyme activity; Q01970; Purified PLC-beta3, fluorogenic substrate, fluorescence; inhibition, % at 12.2 µM; 370,000 compounds, 0.18% hits; AID 720704; in the data active = inhibition above about 11%;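 also: 0% = median of compound wells on plate and 100% = full blocker control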
ADAM10 inh: inhibitors of human ADAM10; 370,000 compounds, 0.62% hits; recombinant ADAM10, EDANS/DABCYL FRET peptide cleavage, 3 h; inhibition, % at 7 µM; O14672; AID 720582;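 active = inhibition above a per-campaign cutoff equal to the mean of compounds falling between control-based bounds plus 3 SD, cut at about 20% in these data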;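 also: 0% = DMSO wells while the 100% control is not disclosed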
Target sequence (O14672 214-748 limits assumed): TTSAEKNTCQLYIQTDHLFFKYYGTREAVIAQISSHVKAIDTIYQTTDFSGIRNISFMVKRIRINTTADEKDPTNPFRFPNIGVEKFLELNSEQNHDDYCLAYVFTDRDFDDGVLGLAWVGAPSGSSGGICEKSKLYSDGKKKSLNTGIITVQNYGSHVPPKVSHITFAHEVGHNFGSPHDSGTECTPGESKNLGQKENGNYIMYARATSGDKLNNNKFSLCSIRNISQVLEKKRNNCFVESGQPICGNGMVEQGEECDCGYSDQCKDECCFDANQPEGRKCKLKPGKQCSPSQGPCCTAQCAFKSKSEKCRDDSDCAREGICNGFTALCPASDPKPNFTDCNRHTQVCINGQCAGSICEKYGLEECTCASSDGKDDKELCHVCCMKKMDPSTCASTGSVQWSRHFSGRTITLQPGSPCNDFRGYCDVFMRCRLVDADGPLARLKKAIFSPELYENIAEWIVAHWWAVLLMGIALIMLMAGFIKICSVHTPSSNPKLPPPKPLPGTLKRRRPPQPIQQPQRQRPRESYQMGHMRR
PLCg1 inh: blocks human PLC-gamma1 enzyme activity. purified PLC-gamma1, fluorogenic substrate, fluorescence. 370,000 compounds, 0.84% hits. AID 720700. P19174. inhibition, % at 12.2 µM; in the data active = inhibition above about 9.5%
ADAM17 inh: inhibitors of human ADAM17; P78536; recombinant ADAM17, EDANS/DABCYL FRET peptide cleavage; inhibition, % at 6.95 µM; 370,000 compounds, 0.83% hits;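 active = inhibition above the mean of compounds lying between control limits plus 3 SD, set per campaign, cut at about 8.5% in these data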;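 also: 0% = DMSO-only wells as the low control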
Rce1 inhib: inhibitors of yeast Ras-converting enzyme; Q03530; yeast membranes, quenched prenylated peptide cleavage fluorescence; calls only; 290,000 compounds, 0.27% hits; AID 2563;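 active = fall in fluorescence gain of 50% or more versus controls, with final raw signal at or below 3038400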;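 also: plate controls were neutral control wells for no effect and wells lacking membranes for full effect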
ADAM10 ctr: inhibits human ADAM10 in ADAM17 exosite counter-screen | recombinant ADAM10, EDANS/DABCYL FRET peptide cleavage, 3 h | shares compounds with ADAM17 inh | 2,900 compounds, 47% hits | inhibition, % at 6.95 µM;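 active = mean inhibition over the triplicate runs exceeds the activity threshold set in the earlier primary screen, cut at about 20% in these data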;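 also: 0% = DMSO wells and 100% = marimastat wells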
ADAM17 confirm: confirmation of inhibitors of human ADAM17; shares compounds with ADAM17 inh; recombinant ADAM17, EDANS/DABCYL QFRET peptide cleavage; inhibition, % at 6.95 µM; 2,900 compounds, 65% hits; AID 743257;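 active = mean inhibition across replicates above the hit cutoff set in the primary screen, cut at about 8.5% in these data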;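 also: 0% = DMSO wells and 100% = marimastat wells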
The depositor's hits bear a star; i = inactive; . = not tested or not shown; ! = not confirmed by another sample.

SMILES | PLC-beta3 inh | ADAM10 inh | PLCg1 inh | ADAM17 inh | Rce1 inhib | ADAM10 ctr | ADAM17 confirm
CC1CC(C)CN(CCCNC(=O)CN2C(=O)CSc3ccc(S(=O)(=O)N4CCCCC4)cc32)C1 (configuration not stated) | -7 | -1 | 8 | 10* | i | 12 | 9.8*
O=C(CN1C(=O)c2ccccc2S1(=O)=O)Nc1ccc(S(=O)(=O)N2CCCCC2)cc1 | -2 | 1 | 2 | 1 | i | . | .
COC(=O)[C@]1(Cc2ccccc2)NC=C(C(=O)c2ccccc2)[C@@H]1c1cccs1 | -5 | -5 | -7 | -3 | . | . | .
Cc1ccc(S(=O)(=O)N2CCN(C(=O)COC(=O)CCOc3ccccc3)CC2)c(C)c1 | -9 | -7 | 1 | 1 | . | . | .
COc1ccc(S(=O)(=O)Nc2cccc3c2O[C@H](CN(C)C(=O)Nc2ccc(C(F)(F)F)cc2)[C@@H](C)CN([C@H](C)CO)C3=O)cc1 | 5 | 21* | 9.9* | 16* | . | 21* | 14*
O=C1CCCN1c1ccc(S(=O)(=O)NCCOc2ccccc2)cc1 | -1 | 7 | 2 | -1 | i | . | .
CCCCCCn1c(=O)n2n(c1=O)C[C@]1(OC(=O)NCC3CCCCC3)CN(S(=O)(=O)c3ccc(C)cc3)C[C@]1(O)C2 | 3 | -11 | 0 | -1 | . | . | .
Cc1ccc2nc(SCc3cn4cccnc4n3)[nH]c2c1 | -19 | -34 | -16 | -8 | i | . | .
Cc1ccc(N=C2NC(=O)/C(=C\c3ccsc3)S2)c(C)c1 | -7 | 11 | -1 | 8.8* | i | 32* | 20*
COc1ccc(CCNC(=O)CSc2nc(N)c(C#N)c(-c3cccs3)c2C#N)cc1OC | -3 | 8 | -1 | 8.9* | i | 15 | 8
COc1cc(C(O)c2nc(-c3csc4ccccc34)cs2)ccc1F (configuration not stated) | -3 | 12 | 1 | 10* | . | 23* | 17*
COc1ccccc1/C=C/C(=O)NNC(=O)c1cccs1 | -16 | -52 | -12 | -24 | i | . | .
NC(=NCCc1c[nH]c2ccccc12)NS(=O)(=O)c1ccc2ccccc2c1 | 1 | 15 | 0 | 9.9* | i | 18 | 9.4*
CCc1cccc(C)c1NC(=S)N(CCN(C)C)C(C)c1cccnc1 (configuration not stated) | -7 | 1 | 1 | -6 | i | . | .
CCCCN1CN2Cc3cc(F)ccc3C2CS1(=O)=O (configuration not stated) | -1 | 1 | -2 | 1 | . | . | .
COC(=O)[C@@H]1C[C@H]2CC[C@H](O)C[C@H]2N1Cc1ccccc1OC(=O)c1cccs1 | 0 | 3 | 0 | 11* | i | -5 | 0
COc1cc(OC)cc(C(=O)N[C@H](C(=O)NC2=NCCS2)C(C)C)c1 | -5 | -14 | -2 | -3 | . | . | .
COc1cccc(CN(Cc2ccco2)S(=O)(=O)c2ccc(S(=O)(=O)NCc3ccccc3)cc2)c1OC | 4 | 39* | 9 | 14* | i | 43* | 24*
O=C(COC(=O)CC1c2ccccc2CCN1S(=O)(=O)c1ccc(F)cc1)Nc1ccccc1 (configuration not stated) | 1 | 11 | 5 | 6 | i | . | .
O=C(COC(=O)c1cccc(NS(=O)(=O)/C=C/c2ccccc2)c1)Nc1ccccc1OC(F)F | 0 | 15 | 0 | 9.9* | i | 18 | 15*
N#CCCn1nc(-c2ccccc2)c2ccccc2c1=O | -4 | 3 | 2 | 0 | i | . | .
Cc1cc(NC(=O)CN2C(=O)NC(c3ccccc3)(c3ccc(C)c(C)c3)C2=O)no1 (configuration not stated) | -6 | 14 | 2 | 3 | . | . | .
CC(=O)Nc1ccccc1OCC(=O)NCC(F)(F)F | 1 | -3 | 2 | 3 | i | . | .
COc1ccc(C)cc1NC(=O)NNC(=O)C(C)Oc1ccc([N+](=O)[O-])cc1 (configuration not stated) | -5 | 16 | 6 | 9.0* | i | 13 | 9.0*
C[C@@H]1C=CCCO[C@]12C(=O)N(CC1CC1)c1ccccc12 | 4 | -10 | 2 | -2 | . | . | .
SMILES | PLC-beta3 inh | ADAM10 inh | PLCg1 inh | ADAM17 inh | Rce1 inhib | ADAM10 ctr | ADAM17 confirm
C#CCN1C(=O)[C@]2(OCCC=C[C@H]2C)c2cc(OC)ccc21 | 4 | -14 | -2 | -6 | . | . | .
C[C@@H]1ON(C)[C@H]2C[C@H]3c4cc(-c5ccc6c(c5)OCO6)ccc4CCN3C[C@@H]12 | 1 | -5 | -1 | -2 | . | . | .
CC(C)CCCCCCNC(=S)Nc1ccc(S(=O)(=O)N2CCOCC2)cc1 | 3 | 16 | 0 | 9.0* | i | 47* | 23*
Cc1ccc(Nc2nc3ccccc3s2)c(C)c1 | 3 | 14 | 7 | 9.0* | i | 26* | 17*
CC1(C)CC(N2CCCC2)=CC(=[N+]2CCCC2)C1 | 2 | 14 | 9 | -1 | i | . | .
COc1ccc(-n2c(=S)[nH]c3cc(C(=O)NCc4cccnc4)ccc3c2=O)c(OC)c1 | -1 | 1 | -1 | 0 | i | . | .
COc1cccc(OC)c1C(=O)Nc1cccc(-c2nc3ccccc3[nH]2)c1 | -7 | 5 | 8 | 8.7* | i | -10 | -3
COc1ccc(NS(=O)(=O)c2cc(NC(=O)c3cccs3)ccc2N2CCCC2)cc1 | -53 | 19 | -30 | 9.1* | i | 18 | 11*
CCc1c(-c2ccc(Cl)cc2)ncn1Cc1cccc(-c2ccccc2)c1 | 0 | 18 | 3 | 12* | . | 1 | 6
COc1ccc(CCN2C(=O)N[C@@H](C(C)C)C2=O)cc1 | -3 | 10 | -1 | -2 | i | . | .
CCOC(=O)c1c(C)[nH]c(C)c1C(=O)CSc1nc2ccccc2c(=O)n1-c1ccc(Cl)cc1 | -2 | 15 | -2 | 11* | i | 28* | 19*
N#CCn1c(CN2CCCC2)nc2ccccc2c1=O | -5 | 4 | 0 | -2 | i | . | .
O=C1N[C@@H](c2ccccc2)COC(=O)[C@@H](Cc2ccc(F)cc2)CC/C=C/C[C@@H]1CC(=O)N(CCO)Cc1ccccc1 | 3 | 27* | 8 | 10* | . | 31* | 15*
C=CC[C@H](CC(=O)N[C@H](CO)Cc1ccccc1)C(=O)N[C@H](COC(=O)[C@@H](CC=C)CC(=O)OC(C)(C)C)Cc1c[nH]c2ccccc12 | -3 | 16 | 0 | 14* | . | 27* | 15*
CN(C)c1ccc(-c2csc(C(C)(O)c3ccc(F)c(F)c3)n2)cc1 (configuration not stated) | -10 | 6 | -4 | 13* | . | 11 | 5
CCOCCCNC(=O)C(c1ccc(OC)cc1)N(Cc1cccs1)C(=O)c1ccccc1O (configuration not stated) | 4 | 1 | -2 | 1 | i | . | .
CCCCNC(=O)NC12CC3CC(CC(C3)C1)C2 | -2 | -7 | 3 | -2 | i | . | .
CCNC(=O)OCc1cn(-c2ccccc2)nn1 | 3 | 4 | 2 | 0 | i | . | .
